Compounds without any hit were thinned out: in the full panel of roughly 83,000, 20% have a hit.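 For each line, cells grew in 96-well plates with the test compound present at a single concentration for 48 hours.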 Calls of active or inactive are those of the source. How the source made its calls: active means growth percent below 10; inactive means the rest.
Experiments:
Assay in all cases: NCI-60 one-dose screen, 48 h (100 = growth as untreated, 0 = no growth, -100 = all killed)
Details in all cases: 10 µM unless noted
[1] = system: HCT-15 colon
[2] = system: HT29 colon
[3] = system: SNB-75 CNS
[4] = system: SNB-19 CNS
[5] = system: PC-3 prostate
[6] = system: SK-MEL-5 melanoma
[7] = system: UACC-62 melanoma
[8] = system: LOX IMVI melanoma
[9] = system: SK-MEL-28 melanoma
[10] = system: U251 CNS

Measured: growth

N#C/C=C(\c1ccc([N+](=O)[O-])cc1)n1nnc2cc(Cl)c(Cl)cc21
inactive: [3] 18.1% | [4] 41.5% | [6] 38.5% | [9] 43.2%
active: [1] -39.1% | [2] 3.93% | [5] -12.5% | [7] 3.91% | [8] -79.9%

Cc1c(Cl)cccc1NS(=O)(=O)c1ccccc1
inactive: [1] 97.3% | [2] 99.8% | [3] 87.9% | [4] 106% | [10] 106% | [6] 96.7% | [7] 102% | [8] 104% | [9] 99%

C=C(Cl)COC(=O)C(C)(C)O
inactive: [1] 102% | [2] 92.8% | [3] 84.6% | [4] 105% | [5] 92.8% | [6] 106% | [7] 111% | [8] 94.8% | [9] 97.7%

NC(=Nc1ccc(N)cc1)C(N)=Nc1ccc(N)cc1
inactive: [1] 98.5% | [2] 113% | [3] 91.8% | [4] 102% | [10] 101% | [6] 98.7% | [7] 104% | [9] 117%

COc1cc(-c2cc(-c3ccc(Nc4nc(Nc5ccccc5)nc(Nc5ccc(Cl)cc5)n4)cc3)nc(N)n2)cc(OC)c1OC
inactive: [1] 62.3% | [2] 52.4% | [3] 56.2% | [4] 79.6% | [10] 42.6% | [6] 43.1% | [7] 49.7% | [8] 60.2% | [9] 86.9%

CCN(CC)c1ccc(Nc2ccc(CC(=O)c3ccccc3)cc2)cc1
inactive: [1] 88.7% | [2] 75.8% | [3] 91.1% | [4] 80.8% | [5] 39.9% | [6] 79.9% | [7] 78.5% | [8] 91.3% | [9] 98.5%

Cc1csc(NC(=O)c2sc3nc(-c4cccs4)ccc3c2N)n1
inactive: [1] 102% | [2] 102% | [3] 102% | [4] 112% | [5] 82.6% | [6] 92.2% | [7] 98.2% | [8] 95.1% | [9] 115%

O=C(Oc1ccc[nH]c1=O)c1cc([N+](=O)[O-])cc([N+](=O)[O-])c1
inactive: [1] 103% | [2] 112% | [3] 97.1% | [4] 114% | [10] 109% | [6] 105% | [7] 114% | [8] 99.5% | [9] 122%

O=C(CC12CC3CC(CC(C3)C1)C2)NCCOCCOCCNC(=O)c1cc2c(o1)C(=O)c1ccccc1C2=O
active: [1] -80.2% | [2] 3.08% | [3] -99% | [4] -16.3% | [5] 4.8% | [6] -97.5% | [7] -94.9% | [8] -95.1% | [9] -73.5%

Cc1ccc(/C(=N\N=C(N)N)c2ccccc2)cc1
active: [1] -4.22% | [2] 3.12% | [4] 9.71% | [6] -13.4%
inactive: [3] 28.5% | [5] 14.1% | [7] 20.7% | [8] 28.3% | [9] 64.4%

Clc1ccc(-c2nc(NCCc3ccccc3)nc3c(NCCc4ccccc4)cnn23)cc1
inactive: [1] 72.9% | [2] 41.9% | [3] 85.6% | [4] 85.6% | [5] 51.7% | [6] 94.2% | [7] 73.2% | [8] 60.9% | [9] 75.2%

Cn1cc(-c2ccc3nc(-c4ccc(CC(=O)Nc5cc(C(C)(C)C)no5)cc4)cnc3c2)cn1
inactive: [1] 11.5% [30 µM] | [2] 58.4% [30 µM] | [3] 26.5% [30 µM] | [4] 53.6% [30 µM] | [5] 40.2% [30 µM] | [8] 20.1% [30 µM] | [9] 37.5% [30 µM]
active: [7] 9.8% [30 µM]

C=C1C(=O)O[C@H]2[C@H]1CC/C(COC(=O)/C=C\C(=O)NCc1ccc(Cn3c(=O)sn(-c4ccc(Cl)cc4)c3=O)cc1)=C\CC[C@@]1(C)O[C@@H]21
active: [1] -33.8% | [2] -28.3% | [3] -83.5% | [4] -8.33% | [5] -64.1% | [7] -97.6% | [8] -84.9% | [9] -93.5%

COc1cc2c(cc1OC)-c1ccc3cc4c(cc3c1N(CCCn1ccnc1)C2)OCO4
active: [6] 8.78% | [7] -20.4% | [8] 1.62%
inactive: [1] 95.7% | [2] 27.6% | [3] 13.2% | [4] 17.2% | [5] 37.6% | [9] 59.2%

C=C1C(=O)O[C@H]2[C@H]1CC/C(Cn1cc(CNCCc3c[nH]c4ccccc34)nn1)=C\CC[C@@]1(C)O[C@@H]21
inactive: [1] 102% | [2] 61.2% | [3] 79.8% | [4] 98.3% | [5] 94.1% | [6] 96.5% | [7] 84.7% | [8] 94% | [9] 89%

COC1(CC[C@@H](C)COC2OC(CO)C(O)C(O)C2O)O[C@H]2C[C@H]3[C@@H]4CC=C5C[C@@H](OC6OC(CO)C(OC7OC(C)C(O)C(O)C7O)C(O)C6OC6OC(C)C(O)C(O)C6O)CC[C@]5(C)[C@H]4CC[C@]3(C)[C@H]2[C@@H]1C (stereo partly specified)
active: [1] -88.7% | [2] -76.6% | [3] -70.5% | [4] -64.1% | [10] -98.1% | [6] -65.1% | [7] -92.1% | [8] -95.9% | [9] -95.7%

Cc1ccc(O)c(C(=O)c2ccccc2Cl)c1
inactive: [1] 99.5% | [2] 108% | [3] 79.3% | [4] 109% | [10] 98.5% | [6] 97.6% | [7] 101% | [8] 101% | [9] 105%

CCCCCCCCc1cc[n+](CC(=O)c2ccc(Br)cc2)cc1
active: [2] -88.9% | [6] -93.5% | [7] -32.9%
inactive: [1] 47% | [3] 50.5% | [4] 35.3% | [5] 10.2% | [9] 32.9%

O=C(CC1Sc2ccccc2NC1=O)NNc1ccc(F)cc1 (stereo unspecified)
inactive: [1] 60.5% | [2] 98.5% | [3] 73.3% | [4] 84.5% | [5] 52.5% | [6] 106% | [7] 40% | [8] 18.5% | [9] 123%

C=C(C)[C@@H]1CC[C@]2(CN)CC[C@]3(C)[C@H](CC[C@@H]4[C@@]5(C)CCC(N)[C@@](C)(CO)[C@@H]5CC[C@]43C)[C@@H]12 (stereo partly specified)
inactive: [3] 75.6%
active: [1] -47.6% | [2] -60.6% | [4] -10.5% | [5] 6.4% | [6] -97.2% | [7] -79.6% | [9] -94.2%

O=[N+]([O-])c1ccc(-c2cc3c(Nc4ccc(OCc5cccc(Cl)c5)c(Cl)c4)ncnc3s2)cc1
inactive: [1] 55.3% | [2] 47.3% | [3] 69.8% | [4] 67.6% | [5] 48% | [6] 97.6% | [8] 66.4% | [9] 86.8%

CCN(CC)CC(O)CNc1c2ccc(Cl)cc2nc2ccc(OC)cc12 (stereo unspecified)
active: [1] -6.56% | [2] -4.13% | [6] -92.5% | [8] -64.2% | [9] -96.6%
inactive: [3] 58.4% | [4] 57.3% | [5] 16.6% | [7] 64.8%

COc1ccc(-c2nc3sc4c(c3c(=O)[nH]2)CCCC4)c2ccccc12
inactive: [4] 36% | [5] 11.7% | [6] 18.1% | [7] 24.4% | [8] 26.9%
active: [1] 6.37% | [2] -0.244% | [3] -25.5% | [9] -5.17%

COC(=O)CCCNC(=O)C(=O)c1c(O)c(O)c(C(C)C)c2cc(C)c(-c3c(C)cc4c(C(C)C)c(O)c(O)c(C(=O)C(=O)NCCCC(=O)OC)c4c3O)c(O)c12
active: [1] 1.55% | [2] -22.9% | [6] -68.8% | [7] -35.6% | [8] -85.6%
inactive: [3] 49.6% | [4] 22.5% | [5] 21.4% | [9] 23.5%

Cl.Fc1c[c-]c(-c2ccccn2)c(F)c1.[Pt].c1ccc(P(c2ccccc2)C([PH+](c2ccccc2)c2ccccc2)[PH+](c2ccccc2)c2ccccc2)cc1
inactive: [1] 56.1% | [2] 11.8% | [4] 27.1% | [7] 23.2% | [8] 11.7% | [9] 34.4%
active: [3] 7.77% | [5] 7.49% | [6] -91%

CC(C)(C)N1CC(OC(N)=O)C1
inactive: [1] 113% | [2] 101% | [3] 81.6% | [4] 106% | [10] 101% | [6] 102% | [7] 103% | [8] 96.3% | [9] 109%

COC(=O)[C@]12CC[C@@H](C)[C@H](C)[C@@H]1C1=CC[C@@H]3[C@@]4(C)C(C=O)=C[C@@](C)(CO)C4=CC[C@@]3(C)[C@]1(C)CC2
inactive: [2] 14.5% | [3] 62.6% | [4] 39.4% | [5] 16.2% | [6] 35.2% | [7] 42.9% | [8] 26.1% | [9] 26.9%
active: [1] 9.41%

CC1(C)N=C(N)N=C(N)N1c1cccc(CN)c1
inactive: [1] 97.8% | [2] 95.7% | [3] 73.6% | [4] 100% | [5] 87.3% | [6] 109% | [7] 95.9% | [8] 89.2% | [9] 106%

Source: PubChem BioAssay (NCI)
